The text below walks through data of ChEMBL document CHEMBL3988442, “University of Dundee, Small-Polar-MMV Screening Library” (2021).

Holding throughout (set-up): scale not given: direction of the effect not stated beside the values
Experiment [1] addresses Protein translocase subunit SecA (Escherichia coli (strain K12)) (UniProt P10408). The experiment is described as follows: Assay to Identify E. coli SecA ATPase Inhibitors. The experiment is classed as functional. The settings on record: 30 µM.
Experiment [2] concerns the target T1, Ubiquitin-activating enzyme e1, putative (Leishmania donovani (strain BPK282A1)) (UniProt E9BSI1).
T1 sequence (whole entry): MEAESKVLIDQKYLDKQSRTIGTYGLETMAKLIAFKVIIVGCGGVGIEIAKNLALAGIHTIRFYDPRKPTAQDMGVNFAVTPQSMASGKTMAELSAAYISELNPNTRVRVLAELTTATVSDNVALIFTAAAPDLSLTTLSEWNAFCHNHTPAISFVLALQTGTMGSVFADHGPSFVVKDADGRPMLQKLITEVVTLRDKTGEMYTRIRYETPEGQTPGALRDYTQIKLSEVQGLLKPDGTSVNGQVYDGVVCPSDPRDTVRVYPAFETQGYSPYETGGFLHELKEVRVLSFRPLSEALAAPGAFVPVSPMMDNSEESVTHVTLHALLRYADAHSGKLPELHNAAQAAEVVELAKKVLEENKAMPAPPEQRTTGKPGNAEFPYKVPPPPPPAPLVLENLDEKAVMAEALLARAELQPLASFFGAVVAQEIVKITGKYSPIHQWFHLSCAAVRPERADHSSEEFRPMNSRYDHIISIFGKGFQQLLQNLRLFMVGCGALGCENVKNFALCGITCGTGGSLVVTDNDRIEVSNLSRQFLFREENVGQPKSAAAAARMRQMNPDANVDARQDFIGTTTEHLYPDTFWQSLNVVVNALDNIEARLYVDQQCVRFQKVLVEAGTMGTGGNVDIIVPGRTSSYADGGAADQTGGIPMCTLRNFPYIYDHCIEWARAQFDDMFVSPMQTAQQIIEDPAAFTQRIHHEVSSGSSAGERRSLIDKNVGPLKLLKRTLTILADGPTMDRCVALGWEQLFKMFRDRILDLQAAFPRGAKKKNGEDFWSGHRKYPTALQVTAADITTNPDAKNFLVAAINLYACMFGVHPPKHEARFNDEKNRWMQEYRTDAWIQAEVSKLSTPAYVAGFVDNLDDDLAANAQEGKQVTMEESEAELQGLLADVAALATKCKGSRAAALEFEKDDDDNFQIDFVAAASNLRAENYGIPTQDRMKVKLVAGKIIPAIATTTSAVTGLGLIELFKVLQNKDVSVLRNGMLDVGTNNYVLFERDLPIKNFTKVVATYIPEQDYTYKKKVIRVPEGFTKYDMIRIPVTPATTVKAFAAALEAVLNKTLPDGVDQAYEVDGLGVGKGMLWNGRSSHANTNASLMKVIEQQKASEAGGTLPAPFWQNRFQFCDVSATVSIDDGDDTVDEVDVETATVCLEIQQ
The experiment is described as follows: Leishmania donovani Ubiquitin Activating Enzyme (LdE1). The experiment is classed as functional. The settings on record: 30 µM.

In experiment [3] the target is Sialic acid-binding Ig-like lectin 9 (Homo sapiens) (UniProt Q9Y336). The experiment is described as follows: Hs-Siglec9 ALPHAscreen SOP 20170721. The settings on record: 10 µM.
Sequence of Sialic acid-binding Ig-like lectin 9 (Homo sapiens) (Q9Y336 whole entry): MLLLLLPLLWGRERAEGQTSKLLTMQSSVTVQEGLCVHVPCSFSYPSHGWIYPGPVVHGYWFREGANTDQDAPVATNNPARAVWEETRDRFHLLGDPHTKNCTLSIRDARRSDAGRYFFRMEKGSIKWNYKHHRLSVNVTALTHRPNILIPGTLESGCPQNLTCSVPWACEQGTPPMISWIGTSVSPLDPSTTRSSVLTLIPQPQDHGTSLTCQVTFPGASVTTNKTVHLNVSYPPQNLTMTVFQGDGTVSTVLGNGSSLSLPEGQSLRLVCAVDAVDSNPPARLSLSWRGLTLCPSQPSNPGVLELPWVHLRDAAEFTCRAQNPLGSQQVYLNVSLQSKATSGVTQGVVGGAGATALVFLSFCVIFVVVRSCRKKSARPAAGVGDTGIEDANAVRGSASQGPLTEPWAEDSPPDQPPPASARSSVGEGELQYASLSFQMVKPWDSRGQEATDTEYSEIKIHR
For another experiment, the system named is Trypanosoma cruzi. The experiment is described as follows: Trypanosoma cruzi phosphomannomutase and mannose-1-phosphate guanylyltransferase assay. The experiment is classed as functional. The settings on record: 10 µM.
Experiment [4] addresses T2, Arginase-2, mitochondrial (Homo sapiens) (UniProt P78540).
T2 sequence (whole entry): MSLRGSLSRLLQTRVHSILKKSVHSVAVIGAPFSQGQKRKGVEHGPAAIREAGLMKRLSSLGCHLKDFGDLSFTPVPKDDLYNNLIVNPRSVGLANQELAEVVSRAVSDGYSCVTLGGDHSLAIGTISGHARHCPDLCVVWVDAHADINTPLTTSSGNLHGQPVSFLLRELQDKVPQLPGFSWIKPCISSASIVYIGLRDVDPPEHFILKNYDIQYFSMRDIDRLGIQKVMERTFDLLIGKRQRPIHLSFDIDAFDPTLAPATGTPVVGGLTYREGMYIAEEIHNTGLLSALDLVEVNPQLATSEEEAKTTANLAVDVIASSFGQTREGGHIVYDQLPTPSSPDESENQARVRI
Nature of the experiment: in vitro enzyme assay to detect the production of urea directly proportional to the activity of Arginase II. Also: in the data most compounds retested in dose-response had high values. The experiment is classed as functional. The settings on record: 33.3 µM.

The target of experiment [5] is T3, Proteasome subunit beta (Trypanosoma cruzi) (UniProt O96673).
T3 sequence (whole entry): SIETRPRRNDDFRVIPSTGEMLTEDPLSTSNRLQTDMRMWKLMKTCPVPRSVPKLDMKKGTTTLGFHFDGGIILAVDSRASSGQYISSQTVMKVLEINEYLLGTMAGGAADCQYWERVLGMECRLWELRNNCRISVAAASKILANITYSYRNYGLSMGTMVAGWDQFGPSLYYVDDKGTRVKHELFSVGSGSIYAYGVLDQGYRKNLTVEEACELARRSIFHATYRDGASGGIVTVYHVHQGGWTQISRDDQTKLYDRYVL
Nature of the experiment: Trypanosoma cruzi proteasome chymotrypsin-like activity (TcProtChymo) assay. Also: in the data most compounds retested in dose-response had high values. Format: functional. The settings on record: 9.37 µM.

The species named for another experiment is Homo sapiens. Nature of the experiment: To identify inhibition of the IFN signalling (Jak-Stat) pathway via expression of an eGFP reporter gene under the control of an IFN-stimulated response element (ISRE) containing MxA promoter. The experiment is classed as functional. The settings on record: 30 µM. (In general: A reporter such as luciferase makes a cellular process visible.)

In experiment [6] the target is T4, Tyrosyl-tRNA synthetase, putative (Trypanosoma cruzi (strain CL Brener)) (UniProt Q4DSP6).
T4 sequence (whole entry): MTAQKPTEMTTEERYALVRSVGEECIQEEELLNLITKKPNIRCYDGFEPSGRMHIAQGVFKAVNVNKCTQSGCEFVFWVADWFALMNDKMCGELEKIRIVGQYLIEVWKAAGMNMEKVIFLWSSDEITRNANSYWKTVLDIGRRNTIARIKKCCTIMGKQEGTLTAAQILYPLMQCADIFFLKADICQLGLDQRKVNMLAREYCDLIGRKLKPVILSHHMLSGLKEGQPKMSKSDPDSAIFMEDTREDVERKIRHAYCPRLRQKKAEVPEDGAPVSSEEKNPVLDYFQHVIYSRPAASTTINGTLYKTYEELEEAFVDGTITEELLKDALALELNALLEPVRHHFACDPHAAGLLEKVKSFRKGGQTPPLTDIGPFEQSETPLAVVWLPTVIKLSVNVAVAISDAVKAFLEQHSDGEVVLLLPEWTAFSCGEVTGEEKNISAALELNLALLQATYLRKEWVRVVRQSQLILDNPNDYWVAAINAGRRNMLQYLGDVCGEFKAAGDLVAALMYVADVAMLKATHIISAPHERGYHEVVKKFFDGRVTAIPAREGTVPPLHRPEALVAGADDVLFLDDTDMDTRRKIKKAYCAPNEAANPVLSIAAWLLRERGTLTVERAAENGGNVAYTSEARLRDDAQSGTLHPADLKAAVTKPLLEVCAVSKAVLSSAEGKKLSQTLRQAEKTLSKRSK
The experiment is described as follows: Trypanosoma cruzi tyrosyl tRNA synthetase (TcYRS) _High Tyrosine SOP. Also: in the data most compounds retested in dose-response had high values. The settings on record: 30 µM. The experiment is classed as functional.

The target in experiment [7] is T4, Tyrosyl-tRNA synthetase, putative (Trypanosoma cruzi (strain CL Brener)). The experiment is described as follows: Trypanosoma cruzi tyrosyl tRNA synthetase (TcYRS) SOP. The experiment is classed as functional. The settings on record: 30 µM.
In experiment [8] the target is Chromo domain-containing protein 1 (Saccharomyces cerevisiae (strain ATCC 204508 / S288c) (Baker's yeast)) (UniProt P32657). The experiment is described as follows: ScCHD-1 Enzyme Inhibition Assay. Also: in the data most compounds retested in dose-response had high values. The experiment is classed as functional. The settings on record: 30 µM.
Sequence of Chromo domain-containing protein 1 (Saccharomyces cerevisiae (strain ATCC 204508 / S288c) (Baker's yeast)) (P32657 whole entry, the tested form may be a part): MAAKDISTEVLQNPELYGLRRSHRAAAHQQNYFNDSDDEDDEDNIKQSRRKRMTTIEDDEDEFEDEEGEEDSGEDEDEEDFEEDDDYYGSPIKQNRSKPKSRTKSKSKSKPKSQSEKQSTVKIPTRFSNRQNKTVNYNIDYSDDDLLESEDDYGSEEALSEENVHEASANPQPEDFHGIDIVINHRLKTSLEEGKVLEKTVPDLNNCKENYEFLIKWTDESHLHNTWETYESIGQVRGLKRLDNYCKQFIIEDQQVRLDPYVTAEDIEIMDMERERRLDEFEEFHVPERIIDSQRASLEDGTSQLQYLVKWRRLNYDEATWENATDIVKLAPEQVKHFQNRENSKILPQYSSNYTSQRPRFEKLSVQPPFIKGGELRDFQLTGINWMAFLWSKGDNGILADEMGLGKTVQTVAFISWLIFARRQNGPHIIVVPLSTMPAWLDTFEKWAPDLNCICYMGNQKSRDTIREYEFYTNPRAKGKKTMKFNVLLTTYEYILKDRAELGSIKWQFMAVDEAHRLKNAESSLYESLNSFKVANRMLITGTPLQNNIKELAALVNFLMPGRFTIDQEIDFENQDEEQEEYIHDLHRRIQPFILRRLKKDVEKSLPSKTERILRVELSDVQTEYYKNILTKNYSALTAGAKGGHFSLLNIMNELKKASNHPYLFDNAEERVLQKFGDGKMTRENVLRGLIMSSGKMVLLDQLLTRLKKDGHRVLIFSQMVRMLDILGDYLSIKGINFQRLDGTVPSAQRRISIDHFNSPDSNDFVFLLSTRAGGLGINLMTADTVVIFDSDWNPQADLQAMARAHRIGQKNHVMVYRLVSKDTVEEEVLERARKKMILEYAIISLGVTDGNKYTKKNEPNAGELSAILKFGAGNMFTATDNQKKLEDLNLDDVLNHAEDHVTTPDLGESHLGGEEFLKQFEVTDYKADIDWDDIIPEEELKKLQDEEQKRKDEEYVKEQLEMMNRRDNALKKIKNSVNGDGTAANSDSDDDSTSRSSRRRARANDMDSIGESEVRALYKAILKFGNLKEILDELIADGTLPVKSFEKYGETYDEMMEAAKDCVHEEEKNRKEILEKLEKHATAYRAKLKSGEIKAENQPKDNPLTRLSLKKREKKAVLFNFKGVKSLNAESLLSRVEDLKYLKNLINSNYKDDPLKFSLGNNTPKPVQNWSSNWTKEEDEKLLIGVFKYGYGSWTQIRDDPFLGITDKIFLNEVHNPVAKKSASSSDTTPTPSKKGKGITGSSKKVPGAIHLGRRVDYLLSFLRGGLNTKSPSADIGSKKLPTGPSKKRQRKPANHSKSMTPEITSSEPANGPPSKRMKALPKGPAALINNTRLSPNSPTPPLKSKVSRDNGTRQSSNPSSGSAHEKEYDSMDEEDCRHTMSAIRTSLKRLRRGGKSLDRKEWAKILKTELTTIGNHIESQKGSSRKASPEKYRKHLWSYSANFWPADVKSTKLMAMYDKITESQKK

SMILES strings stand for the structures. For part of these data: Results with a measured potency or affinity are listed apart.

Sequence of Protein translocase subunit SecA (Escherichia coli (strain K12)) (P10408 whole entry): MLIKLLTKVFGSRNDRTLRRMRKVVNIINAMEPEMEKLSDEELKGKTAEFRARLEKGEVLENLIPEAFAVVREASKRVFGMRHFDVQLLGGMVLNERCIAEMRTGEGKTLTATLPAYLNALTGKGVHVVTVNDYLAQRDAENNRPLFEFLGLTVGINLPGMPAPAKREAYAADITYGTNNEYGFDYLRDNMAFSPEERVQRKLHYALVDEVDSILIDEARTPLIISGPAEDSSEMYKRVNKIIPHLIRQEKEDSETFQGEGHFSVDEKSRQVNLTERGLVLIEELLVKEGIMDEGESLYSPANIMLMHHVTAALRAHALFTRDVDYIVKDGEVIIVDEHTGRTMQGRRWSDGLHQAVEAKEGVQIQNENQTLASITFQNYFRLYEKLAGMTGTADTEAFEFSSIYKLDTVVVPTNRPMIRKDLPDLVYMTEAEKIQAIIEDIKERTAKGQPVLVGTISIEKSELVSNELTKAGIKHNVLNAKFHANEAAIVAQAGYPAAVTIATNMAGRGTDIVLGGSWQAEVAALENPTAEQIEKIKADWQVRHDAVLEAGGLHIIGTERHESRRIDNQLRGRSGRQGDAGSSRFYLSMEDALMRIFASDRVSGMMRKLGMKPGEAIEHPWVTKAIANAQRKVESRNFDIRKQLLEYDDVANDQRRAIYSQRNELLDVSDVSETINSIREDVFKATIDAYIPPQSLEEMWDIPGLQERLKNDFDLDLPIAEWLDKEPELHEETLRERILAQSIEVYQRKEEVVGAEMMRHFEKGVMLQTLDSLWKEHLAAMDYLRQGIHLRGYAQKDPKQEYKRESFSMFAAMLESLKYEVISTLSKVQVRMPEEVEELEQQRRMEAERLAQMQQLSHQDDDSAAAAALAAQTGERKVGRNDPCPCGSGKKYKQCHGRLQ

Take `Cc1ncc2c(n1)CN(CCCc1nc3ccccc3o1)CC2`: the Percent Effect in [1] was -8.07%; in experiment [2], 10.7%; in [3] it was 3.45%; in the experiment on Trypanosoma cruzi it was 0%; in experiment [4], -3.1%; in [5], 8.91%. Also, the Percent Effect in the experiment listed under Homo sapiens is -14.7%; in [6], 22.6%; in experiment [7], 28.2%; in [8], -7.47%.
As to `COC(=O)C1CCN(C(=O)c2ccc(NS(C)(=O)=O)c(C)c2)CC1`, the Percent Effect in experiment [1] was -3.21%; in [2] it was -5.41%; in [3], -1.94%; with Trypanosoma cruzi, -2.04%; in experiment [4], -0.35%; in experiment [5], 10.3%. For the same compound, the Percent Effect is -0.596% in the experiment filed under Homo sapiens, 3.72% in experiment [6], 0% in experiment [7] and 0.629% in [8].
`Cn1cc(C(=O)N2CCCC(n3cccn3)C2)c2ccccc21` (stereo not given): the Percent Effect in experiment [1] is -1.25%; in [2], 8%; in experiment [3], -2.42%; in the experiment on Trypanosoma cruzi, -5.62%; in [4], 7.09%; in experiment [5] it was 3.65%. Moreover, the Percent Effect in the experiment listed under Homo sapiens is 9.06%; in experiment [6], 2.63%; in experiment [7] it was 5.13%; in experiment [8], -11.9%.
With `Cc1cc(CN(C)C(=O)NCC(C)N2CCc3ccccc32)no1` (stereo not given), the Percent Effect in experiment [1] was -2.85%; in experiment [2], -2.6%; in experiment [3] it was 14.4%; in the experiment on Trypanosoma cruzi it was 1.31%; in [4] it was -2.25%; in experiment [5] it was -2.46%. The Percent Effect in the experiment filed under Homo sapiens is -9.63%; in [6], 7.84%; in [7], 7.06%; in experiment [8], 4.85%.
Consider `O=C(NCc1nn(-c2ccccc2)c2c1CCC2)N1CCSCC1`, for which the Percent Effect in experiment [1] is -6.8%; in [2], -2.56%; in experiment [3] it was -13.1%; in the experiment on Trypanosoma cruzi, 12.7%; in experiment [4] it was -1.64%; in experiment [5] it was 7.25%. The Percent Effect in the experiment filed under Homo sapiens is 15.5%; in experiment [6] it was 2.39%; in experiment [7] it was 13.2%; in experiment [8], -7.59%.
With `CCOc1ncccc1C(=O)N1CCCC1c1c(C)nn(C)c1OC` (stereo not given), the Percent Effect in experiment [1] was 1.2%; in experiment [2], 0%; in experiment [3], 10.2%; with Trypanosoma cruzi it was 1.68%; in [4] it was -2.25%; in experiment [5], -2.81%. Also, the Percent Effect in the experiment filed under Homo sapiens is -1.22%; in experiment [6], 4.9%; in experiment [7], 11.8%; in [8], -4.83%.
On to `O=C(CCCOc1ccccc1Cl)N1CCCC(n2cncn2)C1` (stereo not given), for which the Percent Effect in experiment [1] was -2.02%; in experiment [2], 5.13%; in experiment [3] it was -18.2%; in the experiment on Trypanosoma cruzi, 6.1%; in experiment [4], -13.9%; in [5], -5.03%. The Percent Effect was -5.2% in the experiment filed under Homo sapiens, 1.44% in experiment [6], 6.02% in [7] and 0.499% in [8].
`COc1ccc(CC(=O)N2CCCC(n3cc(C)cn3)C2)cc1F` (stereo not given): the Percent Effect in [1] is -2.21%; in experiment [2], -2.67%; in [3], 3.32%; with Trypanosoma cruzi it was 0.201%; in [4], 2.66%; in experiment [5], 4.16%. In addition, the Percent Effect in the experiment listed under Homo sapiens was 3.46%; in experiment [6], 2.63%; in experiment [7] it was 2.56%; in experiment [8], -4.37%.
As for `CC(C)CNC(=O)c1ccc2nnc(C3CCN(S(C)(=O)=O)C3)n2c1` (stereo not given), the Percent Effect in experiment [1] is -3.3%; in experiment [2], -3.9%; in experiment [3], 1.06%; in the experiment on Trypanosoma cruzi, -1.27%; in experiment [4] it was 0%; in [5] it was 3.44%. Also, the Percent Effect in the experiment listed under Homo sapiens is -2.55%; in experiment [6], -0.526%; in experiment [7], 2.56%; in experiment [8] it was -1.85%.
Turning to `Cc1nc(CN2CCCC(CCc3ccc(F)cc3F)C2)c[nH]1` (stereo not given), the Percent Effect was -4.78% in experiment [1]; -2.7% in [2]; 37.1% in [3]; 4.75% in the experiment on Trypanosoma cruzi; 1.05% in experiment [4]; 3.94% in experiment [5]. The Percent Effect in the experiment filed under Homo sapiens is -3.62%; in experiment [6] it was 2.66%; in [7], 7.32%; in experiment [8], -1.62%.
`CNC(=O)c1cccnc1Oc1ccccc1`: the Percent Effect is -2.06% in [1]; 19.5% in experiment [2]; 16.3% in experiment [3]; 5.07% with Trypanosoma cruzi; 0% in experiment [4]; 13.5% in experiment [5]. Moreover, the Percent Effect in the experiment filed under Homo sapiens was 10%; in experiment [6], 4.83%; in [7], 12.5%; in [8], -9.58%.
For `CCc1nc(CNCC2CCCN2c2cc(NC)ncn2)cs1` (stereo not given), the Percent Effect in experiment [1] was -1.05%; in [2] it was 0%; in experiment [3] it was 1.02%; in the experiment on Trypanosoma cruzi it was 9.48%; in [4], 1.64%; in experiment [5], 6.91%. Also, the Percent Effect is -11.3% in the experiment filed under Homo sapiens, 3.35% in [6], 6.02% in experiment [7] and -3.49% in experiment [8].
